PubChem BioAssay (NCI)
Compounds without any hit were thinned out: in the full panel of roughly 83,000, 20% have a hit.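 Treatment: one concentration, 48 hours, 96-well format. Scoring: percent growth, with anything below 10 considered active.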 The source made the active and inactive calls.

These molecules were tested on NCI/ADR-RES ovarian (assay: NCI-60 one-dose screen, 48 h (100 = growth as untreated, 0 = no growth, -100 = all killed)). Conditions: 10 µM unless noted.
Method: Growth inhibition of the NCI/ADR-RES human […] tumor cell line is measured as a screen for anti-cancer activity. Cells are grown in 96 well plates and exposed to the test compound for 48 hours. Compounds are tested at a single concentration, which is 10^-5 M for most compounds. The reported endpoint is percent growth (GI% or GIPRCNT), where numbers from 0 - 100% represent growth inhibition, and numbers from -100% - 0 represent cell death. For example, a value of 40 represents 60% growth inhibition. A value of 0 means no net growth occurred over the course of the experiment. A value of -40 indicates 40% of cells at the beginning of the experiment died by the end of the experiment. A value of -100 means all cells are dead at the end of the experiment.
NCI-60 Human Tumor Cell Lines Screen was performed using the standard one-dose NCI protocol, which is described in more detail at https://dtp.cancer.gov/discovery_development/nci-60/default.htm.
Compounds with GIPRCNT values below 10 were considered active. Activity score was based on GIPRCNT using the following formula: […]
Score is 0 for GIPRCNT values of 100 or above, 50 for GIPRCNT values of 0, and 100 for GIPRCNT values of -100.

| Compound | growth |
| --- | --- |
| CCc1ncnc2c1ccn2C(C)c1ccc(OC)c(F)c1 (stereo not given) | 44.6% (inactive) |
| N#Cc1nc(-c2ccccc2)oc1S(=O)(=O)N1CCN(c2ccccc2)CC1 | 97.5% (inactive) |
| C=C(CBr)[C@@H]1CC[C@]2(C(=O)O)CC[C@]3(C)[C@H](CC[C@@H]4[C@@]5(C)CCC(=O)C(C)(C)[C@@H]5CC[C@]43C)[C@@H]12 | 83.4% (inactive) |
| Cc1nc2sc(C(=O)Nc3cccc(Br)c3)c(N)c2cc1C(O)c1ccccc1 (stereo not given) | 11.7% (inactive) |
| Cc1ccc(-c2nc(N3CCCNCC3)c3oc(-c4ccccc4)nc3n2)cc1 | -45.5% (active) |
| COc1cc2c(c(OC)c1OC)CCC(c1cccc(C(=O)Nc3ccc(C#N)cc3)c1)O2 (stereo not given) | 19% (inactive) |
| O=S(=O)(NCCCNc1nccc(-c2c(-c3ccc(F)c(O)c3)nc3sccn23)n1)c1ccccc1 | 100% (inactive) |
| N#Cc1nc(-c2ccc(F)cc2)oc1S(=O)(=O)N1CCCCC1 | 97.7% (inactive) |
| CCCC/C(CC)=N\NS(=O)(=O)c1ccc([N+](=O)[O-])cc1 | 104% (inactive) |
| CCCCCCCCCCCCCCCCCCOc1ccccc1CC(=O)OCC[N+](C)(C)C | 91.3% (inactive) |
| CCC(=O)Oc1ccc(-c2ccccc2)cc1Br | 110% (inactive) |
| CC(C)c1ccc(Cc2cnc(NC(=O)c3cc(Br)cs3)s2)cc1 | 6.8% (active) |
| Ic1ccc(OCCCCn2ccnc2)cc1 | 90.7% (inactive) |
| CCOC(=O)c1ccc2c(c1)nc(-c1ccccc1)n2C1CCCCC1 | 105% (inactive) |
| O=C(O)c1ccc(-n2cc(/C=N/Nc3ccccc3)c(-c3ccc(F)cc3F)n2)cc1 | 56.7% (inactive) |
| CN(C)CCNC(=O)c1ccc(-c2nc3ccc4[nH]ncc4c3c3c2C2CCC3C2)cc1 (stereo not given) | 77.7% (inactive) |
| CC(=O)c1c(C)nc(SCC(=O)Nc2cccc(O)c2)n1-c1ccc(Cl)cc1 | 98.9% (inactive) |
| CCn1cc(C(=O)O)c(=O)c2cc(F)c(N3CCN(CC(=O)Nc4ccc(S(=O)(=O)Nc5nccc(C)n5)cc4)C(C)C3)c(F)c21 (stereo not given) | 107% (inactive) |
| O=C(CSc1nc2ccc([N+](=O)[O-])cc2[nH]1)Nc1ccc([N+](=O)[O-])cc1 | 36.3% (inactive) |
| CCCCCCCC[C@@H]1N[C@@H](C(=O)OC)Cc2c1[nH]c1ccccc21 | 86.5% (inactive) |

| Compound | growth |
| --- | --- |
| COc1cc2cc(NCc3cccc(Cl)c3)nc(C)c2cc1OC | 42.5% (inactive) |
| O=C(O)c1cn(C2CC2)c2cc(N3CCN(C(=O)N(c4ccccc4)c4nc(-c5ccccc5)cs4)CC3)c(F)cc2c1=O | 2.3% (active) |
| C1CN(SSN2CCOCC2)CCO1 | 2.69% [100 µM] (active) |
| Clc1ccc2c(NC3CCC(N4CCOCC4)CC3)ccnc2c1 (stereo not given) | 77.2% (inactive) |
| O=S(=O)(Nc1ccc(F)cc1F)c1ccc(-c2cnc(C3CC3)o2)cc1 | 19.4% (inactive) |
| NC(=O)CSc1oc(-c2ccccc2)nc1S(=O)(=O)c1ccc(Br)cc1 | 86.4% (inactive) |
| CCCCNC(=O)Oc1ccc(/C(=C(/C)Cc2ccc(OC)cc2)c2ccc(OCCN(CC)CC)cc2)cc1 | 91.1% (inactive) |
| O=C1NC2(Nc3ccccc31)C(=O)Nc1c(Cl)cc(Cl)cc12 (stereo not given) | 108% (inactive) |
| CC(C)(C)CC(C)(C)NC(=O)Nc1ncccc1OCc1ccccc1 | 86.2% (inactive) |
| COc1ccc2c(c1OC)CO[C@@H]2[C@H]1c2c(cc3c(c2OC)OCO3)CCN1S(=O)(=O)c1cn(C)cn1 | 3.64% (active) |
| CCc1ccc(CCCC(=O)O)cc1 | 99.1% (inactive) |
| COc1ccc2c(c1)N(CCO)C1=C(C(=O)OC1)C2c1cccc(F)c1 (stereo not given) | 15.6% (inactive) |
| CCOC(=O)Cc1cnc(N/N=C(\C)c2cc3ccccc3o2)s1 | 103% (inactive) |
| CC(O)(c1ccccc1)C(c1ccccc1)C1CCCCN1 (stereo not given) | 105% (inactive) |
| COc1ccc(Cc2cnc(NC(=O)c3cc(C)oc3C)s2)cc1 | 20.6% (inactive) |
| O=C(NCCCl)Nc1ncccc1OCc1ccccc1 | 106% (inactive) |
| COc1cc2c(cc1OCCCN1CCN(CCCOc3cc4c(cc3OC)C(=O)N3CC(F)(F)C[C@H]3C=N4)CC1)N=C[C@@H]1CC(F)(F)CN1C2=O | 111% (inactive) |
| Cn1ccnc1C(=O)/C=C/c1ccc(C(=O)Nc2ccccc2O)cc1 | 23.7% (inactive) |
| O=C1NC(=C(Cl)Cl)/C(=N\S(=O)(=O)NCc2ccccc2)N1 | 109% (inactive) |
| Cc1ccc(Nc2cc(N)nc(N)n2)cc1Cl | 97% (inactive) |
